Holding throughout (assay): DAPPL (digital affinity profiling via proximity ligation, sequencing); 10 mM Tris-HCl pH 7.5, 50 mM NaCl, 1 mM DTT, 4% glycerol, room temperature, 30 min; GST-TFs on glutathione beads, 16-mer random dsDNA library, 0.1% formaldehyde crosslink after washing; high values mean tight binding
For assay [1], the target named is T1, FEV (Homo sapiens, UniProt Q99581 1-238).
T1 sequence: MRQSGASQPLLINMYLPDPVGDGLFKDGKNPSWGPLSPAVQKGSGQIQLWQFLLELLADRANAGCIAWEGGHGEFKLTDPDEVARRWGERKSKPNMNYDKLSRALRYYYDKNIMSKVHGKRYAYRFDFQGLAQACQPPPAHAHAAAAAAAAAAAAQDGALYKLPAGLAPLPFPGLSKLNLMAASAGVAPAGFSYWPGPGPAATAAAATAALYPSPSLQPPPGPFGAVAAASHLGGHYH
The following applies: protein: recombinant; tags: N-terminal GST; dsDNA, one strand shown. The gist of the method:
(§1)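 Binding signal is each hexamer's read frequency for a factor divided by its frequency in the tag-only sample. The factors were GST-fused human transcription factors from yeast, captured on glutathione beads, DNA-barcoded and pooled with that sample. Pools were incubated with 200 nmole of a random double-stranded 16-mer DNA library in Tris/NaCl/DTT/glycerol buffer at room temperature for 30 min, then washed, crosslinked with 0.1% formaldehyde, proximity-ligated with BsaI/T4 ligase (1 h, 37 °C), PCR-amplified and sequenced on an Illumina NextSeq500.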

For assay [2], the target named is ETV5 (Homo sapiens, UniProt P41161 1-510). As to conditions: protein: recombinant; tags: N-terminal GST; dsDNA, one strand shown. The gist of the method:
as §1

The target of assay [3] is HSF1 (Homo sapiens, UniProt Q00613 1-529). The following applies: protein: recombinant; tags: N-terminal GST; chain copies: 3; dsDNA, one strand shown. The gist of the method: as §1
HSF1, sequence (Q00613 whole entry): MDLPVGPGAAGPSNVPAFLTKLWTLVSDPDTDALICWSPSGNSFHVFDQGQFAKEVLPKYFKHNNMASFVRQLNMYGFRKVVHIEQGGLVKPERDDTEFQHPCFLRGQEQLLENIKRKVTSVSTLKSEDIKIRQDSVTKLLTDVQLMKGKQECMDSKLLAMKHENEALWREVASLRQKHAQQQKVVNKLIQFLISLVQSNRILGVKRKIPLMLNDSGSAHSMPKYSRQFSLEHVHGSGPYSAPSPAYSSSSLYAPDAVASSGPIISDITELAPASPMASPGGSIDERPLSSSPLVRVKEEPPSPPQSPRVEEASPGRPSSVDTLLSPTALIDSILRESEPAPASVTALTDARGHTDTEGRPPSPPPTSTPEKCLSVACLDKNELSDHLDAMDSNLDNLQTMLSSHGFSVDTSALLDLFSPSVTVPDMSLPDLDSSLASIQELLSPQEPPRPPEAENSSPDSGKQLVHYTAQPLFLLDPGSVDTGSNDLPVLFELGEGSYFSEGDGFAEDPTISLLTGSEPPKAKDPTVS
Assay [4] addresses T2, SPIC (Homo sapiens, UniProt Q8N5J4 1-248).
T2 sequence: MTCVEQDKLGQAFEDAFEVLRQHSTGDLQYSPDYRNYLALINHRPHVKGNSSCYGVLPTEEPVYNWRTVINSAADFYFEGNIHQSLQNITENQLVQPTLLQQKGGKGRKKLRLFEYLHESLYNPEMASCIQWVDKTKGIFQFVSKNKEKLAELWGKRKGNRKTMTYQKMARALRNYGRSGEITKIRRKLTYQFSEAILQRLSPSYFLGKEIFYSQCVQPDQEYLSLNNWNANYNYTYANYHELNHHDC
The following applies: protein: recombinant; tags: N-terminal GST; dsDNA, one strand shown. The gist of the method: as §1

For assay [5], the target named is ELF4 (Homo sapiens, UniProt Q99607 1-663). As to conditions: protein: recombinant; tags: N-terminal GST; dsDNA, one strand shown. The essentials:
as §1

The target of assay [6] is T3, ELK4 (Homo sapiens, UniProt P28324-2 1-405).
T3 sequence: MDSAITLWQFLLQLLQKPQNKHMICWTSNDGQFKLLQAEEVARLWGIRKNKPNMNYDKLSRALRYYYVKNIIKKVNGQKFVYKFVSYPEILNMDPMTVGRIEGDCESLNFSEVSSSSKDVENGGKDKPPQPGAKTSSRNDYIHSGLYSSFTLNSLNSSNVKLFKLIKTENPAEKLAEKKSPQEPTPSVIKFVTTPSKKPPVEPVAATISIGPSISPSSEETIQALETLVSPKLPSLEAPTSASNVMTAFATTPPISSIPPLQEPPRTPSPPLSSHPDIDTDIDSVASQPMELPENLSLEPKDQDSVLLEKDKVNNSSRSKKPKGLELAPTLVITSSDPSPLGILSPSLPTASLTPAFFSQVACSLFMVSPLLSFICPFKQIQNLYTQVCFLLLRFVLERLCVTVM
As to conditions: protein: recombinant; tags: N-terminal GST; dsDNA, one strand shown. The gist of the method: as §1

Assay [7] concerns the target T4, ETV2 (Homo sapiens, UniProt O00321 1-342).
T4 sequence: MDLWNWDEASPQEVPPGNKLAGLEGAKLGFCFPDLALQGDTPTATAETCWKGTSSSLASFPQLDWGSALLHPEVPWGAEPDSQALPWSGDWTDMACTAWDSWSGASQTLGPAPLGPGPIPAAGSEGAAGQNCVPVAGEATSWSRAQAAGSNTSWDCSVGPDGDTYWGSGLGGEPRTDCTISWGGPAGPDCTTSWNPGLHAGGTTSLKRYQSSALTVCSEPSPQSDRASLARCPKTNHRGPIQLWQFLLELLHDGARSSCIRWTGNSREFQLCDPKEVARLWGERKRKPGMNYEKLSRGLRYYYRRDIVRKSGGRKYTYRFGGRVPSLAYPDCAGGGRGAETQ
As to conditions: protein: recombinant; tags: N-terminal GST; dsDNA, one strand shown. The gist of the method:
as §1

For assay [8], the target named is T5, ELF3 (Homo sapiens, UniProt P78545 1-371).
T5 sequence: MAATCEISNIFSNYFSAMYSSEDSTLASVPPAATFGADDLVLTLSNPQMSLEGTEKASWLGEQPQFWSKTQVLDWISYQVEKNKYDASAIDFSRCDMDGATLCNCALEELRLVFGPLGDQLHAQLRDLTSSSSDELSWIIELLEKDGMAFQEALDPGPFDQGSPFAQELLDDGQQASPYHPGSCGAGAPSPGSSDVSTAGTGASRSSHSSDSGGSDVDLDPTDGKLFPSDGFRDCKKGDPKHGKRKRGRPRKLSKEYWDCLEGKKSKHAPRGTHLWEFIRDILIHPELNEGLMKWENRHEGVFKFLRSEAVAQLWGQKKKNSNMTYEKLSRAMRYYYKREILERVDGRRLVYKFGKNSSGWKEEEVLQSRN
The following applies: protein: recombinant; tags: N-terminal GST; dsDNA, one strand shown. The essentials: as §1

The target in assay [9] is CRX (Homo sapiens, UniProt O43186 1-299). The following applies: protein: recombinant; tags: N-terminal GST; dsDNA, one strand shown. The essentials:
as §1

Assay [10] concerns the target ETV1 (Homo sapiens, UniProt P50549 1-477). The following applies: protein: recombinant; tags: N-terminal GST; dsDNA, one strand shown. The gist of the method: as §1
Assay [11] has as its target T6, ERF (Homo sapiens, UniProt P50548 1-548).
T6 sequence: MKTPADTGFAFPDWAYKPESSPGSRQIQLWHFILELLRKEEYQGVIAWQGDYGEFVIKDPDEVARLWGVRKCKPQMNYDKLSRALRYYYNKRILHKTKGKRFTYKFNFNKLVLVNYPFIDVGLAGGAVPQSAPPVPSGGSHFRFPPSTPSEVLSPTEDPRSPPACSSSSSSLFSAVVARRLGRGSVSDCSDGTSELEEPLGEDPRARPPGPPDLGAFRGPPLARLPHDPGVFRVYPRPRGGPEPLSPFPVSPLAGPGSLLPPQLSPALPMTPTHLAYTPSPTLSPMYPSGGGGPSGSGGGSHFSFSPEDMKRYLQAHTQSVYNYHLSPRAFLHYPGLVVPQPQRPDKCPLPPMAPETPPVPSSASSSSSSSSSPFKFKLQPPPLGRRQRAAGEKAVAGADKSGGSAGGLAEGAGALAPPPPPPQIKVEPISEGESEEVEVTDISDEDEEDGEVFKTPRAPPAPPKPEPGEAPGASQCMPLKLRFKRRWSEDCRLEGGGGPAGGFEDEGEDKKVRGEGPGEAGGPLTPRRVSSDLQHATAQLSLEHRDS
The following applies: protein: recombinant; tags: N-terminal GST; dsDNA, one strand shown. The essentials:
as §1

For assay [12], the target named is T7, ETV3L (Homo sapiens, UniProt Q6ZN32 1-361).
T7 sequence: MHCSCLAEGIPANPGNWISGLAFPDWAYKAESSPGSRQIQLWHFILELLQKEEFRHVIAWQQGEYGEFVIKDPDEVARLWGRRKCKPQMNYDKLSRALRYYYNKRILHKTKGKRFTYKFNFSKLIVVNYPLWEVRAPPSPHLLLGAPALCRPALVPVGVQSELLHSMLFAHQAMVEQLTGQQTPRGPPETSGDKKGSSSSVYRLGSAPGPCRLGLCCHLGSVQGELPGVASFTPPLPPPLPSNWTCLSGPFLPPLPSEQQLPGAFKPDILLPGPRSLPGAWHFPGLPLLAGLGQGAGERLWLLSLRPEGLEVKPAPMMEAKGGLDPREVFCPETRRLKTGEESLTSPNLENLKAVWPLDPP
As to conditions: protein: recombinant; tags: N-terminal GST; dsDNA, one strand shown. The gist of the method:
as §1

Assay [13] deals with T8, ETS2 (Homo sapiens, UniProt P15036 1-469).
T8 sequence: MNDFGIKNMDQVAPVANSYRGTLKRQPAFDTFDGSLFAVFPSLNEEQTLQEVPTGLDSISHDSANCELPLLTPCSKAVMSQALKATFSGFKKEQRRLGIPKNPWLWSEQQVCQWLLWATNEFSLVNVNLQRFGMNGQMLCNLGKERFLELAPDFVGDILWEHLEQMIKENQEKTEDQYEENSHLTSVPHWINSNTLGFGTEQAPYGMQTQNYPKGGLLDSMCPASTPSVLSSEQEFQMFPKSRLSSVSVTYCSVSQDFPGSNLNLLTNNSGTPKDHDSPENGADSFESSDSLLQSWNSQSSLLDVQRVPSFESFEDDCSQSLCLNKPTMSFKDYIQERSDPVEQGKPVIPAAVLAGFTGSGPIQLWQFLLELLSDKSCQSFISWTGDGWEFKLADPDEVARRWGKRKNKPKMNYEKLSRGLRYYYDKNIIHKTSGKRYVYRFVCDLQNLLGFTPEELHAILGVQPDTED
As to conditions: protein: recombinant; tags: N-terminal GST; dsDNA, one strand shown. The essentials: as §1

Assay [14] has as its target T9, SPDEF (Homo sapiens, UniProt O95238 1-335).
T9 sequence: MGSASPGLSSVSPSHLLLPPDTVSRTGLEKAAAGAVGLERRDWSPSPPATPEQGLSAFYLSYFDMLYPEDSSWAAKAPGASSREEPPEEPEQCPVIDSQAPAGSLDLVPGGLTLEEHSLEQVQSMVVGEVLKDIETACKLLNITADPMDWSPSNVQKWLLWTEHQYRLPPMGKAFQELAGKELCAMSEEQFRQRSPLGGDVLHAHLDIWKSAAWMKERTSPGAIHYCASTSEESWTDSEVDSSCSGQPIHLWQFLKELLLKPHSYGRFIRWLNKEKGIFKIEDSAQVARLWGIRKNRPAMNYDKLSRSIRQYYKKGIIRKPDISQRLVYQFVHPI
As to conditions: protein: recombinant; tags: N-terminal GST; dsDNA, one strand shown. The essentials: as §1

The target of assay [15] is T10, ETV7 (Homo sapiens, UniProt Q9Y603 1-341).
T10 sequence: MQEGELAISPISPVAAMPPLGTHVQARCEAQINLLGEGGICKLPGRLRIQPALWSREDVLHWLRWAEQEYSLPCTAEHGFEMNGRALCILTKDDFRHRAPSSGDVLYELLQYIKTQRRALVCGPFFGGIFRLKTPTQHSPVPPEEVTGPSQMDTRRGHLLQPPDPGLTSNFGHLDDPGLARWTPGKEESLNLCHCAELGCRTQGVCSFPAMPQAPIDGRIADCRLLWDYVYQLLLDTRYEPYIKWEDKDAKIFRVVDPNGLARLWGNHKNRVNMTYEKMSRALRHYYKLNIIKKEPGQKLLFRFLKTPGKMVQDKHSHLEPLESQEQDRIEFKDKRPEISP
As to conditions: protein: recombinant; tags: N-terminal GST; dsDNA, one strand shown. The essentials:
as §1

Assay [16] deals with T11, ELF5 (Homo sapiens, UniProt Q9UKW6-2 1-255).
T11 sequence: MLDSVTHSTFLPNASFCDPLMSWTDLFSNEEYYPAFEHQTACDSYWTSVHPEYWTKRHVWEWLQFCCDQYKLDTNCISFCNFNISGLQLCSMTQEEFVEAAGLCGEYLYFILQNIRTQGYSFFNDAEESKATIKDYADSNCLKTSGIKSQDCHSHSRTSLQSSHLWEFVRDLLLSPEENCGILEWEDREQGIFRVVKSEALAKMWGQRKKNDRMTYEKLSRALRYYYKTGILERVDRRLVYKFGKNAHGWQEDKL
The following applies: protein: recombinant; tags: N-terminal GST; dsDNA, one strand shown. The essentials:
as §1

The target of assay [17] is T12, ETV3 (Homo sapiens, UniProt P41162-2 1-143).
T12 sequence: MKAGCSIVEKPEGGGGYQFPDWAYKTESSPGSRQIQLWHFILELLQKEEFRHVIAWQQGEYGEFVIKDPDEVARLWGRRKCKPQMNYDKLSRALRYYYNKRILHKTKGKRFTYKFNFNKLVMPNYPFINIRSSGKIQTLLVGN
The following applies: protein: recombinant; tags: N-terminal GST; dsDNA, one strand shown. The gist of the method:
as §1

Assay [18] addresses ETV6 (Homo sapiens, UniProt P41212 1-452). The following applies: protein: recombinant; tags: N-terminal GST; dsDNA, one strand shown. The essentials:
as §1

Results on 1 sequence are retold here after article PMC7862700, “An all-to-all approach to the identification of sequence-specific readers for epigenetic DNA modifications on cytosine”.

ELF4, sequence (Q99607 whole entry): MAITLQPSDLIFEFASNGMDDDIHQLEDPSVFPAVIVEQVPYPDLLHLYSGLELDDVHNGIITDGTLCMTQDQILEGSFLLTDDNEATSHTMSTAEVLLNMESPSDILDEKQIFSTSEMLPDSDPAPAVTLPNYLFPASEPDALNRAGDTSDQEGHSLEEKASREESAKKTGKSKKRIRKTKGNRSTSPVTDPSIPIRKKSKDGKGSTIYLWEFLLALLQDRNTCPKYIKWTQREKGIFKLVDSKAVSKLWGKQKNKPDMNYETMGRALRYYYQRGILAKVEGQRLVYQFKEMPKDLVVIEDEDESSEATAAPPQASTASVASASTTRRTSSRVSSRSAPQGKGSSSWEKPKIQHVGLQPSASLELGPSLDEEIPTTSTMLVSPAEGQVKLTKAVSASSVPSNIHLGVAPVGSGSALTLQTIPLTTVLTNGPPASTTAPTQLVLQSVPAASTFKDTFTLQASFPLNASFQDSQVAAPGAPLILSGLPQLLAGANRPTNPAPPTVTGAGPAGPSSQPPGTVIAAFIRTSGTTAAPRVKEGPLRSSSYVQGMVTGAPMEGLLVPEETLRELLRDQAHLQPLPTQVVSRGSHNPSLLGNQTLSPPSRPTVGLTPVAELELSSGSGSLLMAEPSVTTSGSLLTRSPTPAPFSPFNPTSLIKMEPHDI
ETV5, sequence (P41161 whole entry): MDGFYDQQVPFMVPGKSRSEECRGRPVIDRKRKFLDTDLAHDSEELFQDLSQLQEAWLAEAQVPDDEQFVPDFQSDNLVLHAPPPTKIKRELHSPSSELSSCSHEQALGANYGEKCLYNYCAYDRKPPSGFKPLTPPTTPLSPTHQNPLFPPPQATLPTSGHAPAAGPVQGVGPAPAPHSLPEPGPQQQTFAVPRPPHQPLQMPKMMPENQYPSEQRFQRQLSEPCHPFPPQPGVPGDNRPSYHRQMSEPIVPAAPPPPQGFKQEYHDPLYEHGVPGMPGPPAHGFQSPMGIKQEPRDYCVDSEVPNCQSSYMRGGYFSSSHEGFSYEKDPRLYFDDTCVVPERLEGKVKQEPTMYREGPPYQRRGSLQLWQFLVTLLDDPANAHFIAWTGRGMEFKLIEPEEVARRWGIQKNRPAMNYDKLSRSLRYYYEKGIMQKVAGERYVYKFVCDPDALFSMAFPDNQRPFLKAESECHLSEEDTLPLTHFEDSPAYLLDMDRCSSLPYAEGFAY
ETV6, sequence (P41212 whole entry): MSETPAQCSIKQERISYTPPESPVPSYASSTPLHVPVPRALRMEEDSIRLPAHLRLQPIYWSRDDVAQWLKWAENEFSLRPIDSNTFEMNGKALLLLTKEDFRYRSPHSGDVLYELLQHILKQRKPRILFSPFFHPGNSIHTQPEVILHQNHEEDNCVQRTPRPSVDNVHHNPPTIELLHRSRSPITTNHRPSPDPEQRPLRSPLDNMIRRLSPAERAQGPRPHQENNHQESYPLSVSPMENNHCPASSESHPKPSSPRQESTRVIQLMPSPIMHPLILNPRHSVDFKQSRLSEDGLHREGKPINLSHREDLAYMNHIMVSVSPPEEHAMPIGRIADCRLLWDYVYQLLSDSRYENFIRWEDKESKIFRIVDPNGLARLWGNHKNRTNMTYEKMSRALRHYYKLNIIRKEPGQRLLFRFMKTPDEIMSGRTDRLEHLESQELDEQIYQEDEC
ETV1, sequence (P50549 whole entry): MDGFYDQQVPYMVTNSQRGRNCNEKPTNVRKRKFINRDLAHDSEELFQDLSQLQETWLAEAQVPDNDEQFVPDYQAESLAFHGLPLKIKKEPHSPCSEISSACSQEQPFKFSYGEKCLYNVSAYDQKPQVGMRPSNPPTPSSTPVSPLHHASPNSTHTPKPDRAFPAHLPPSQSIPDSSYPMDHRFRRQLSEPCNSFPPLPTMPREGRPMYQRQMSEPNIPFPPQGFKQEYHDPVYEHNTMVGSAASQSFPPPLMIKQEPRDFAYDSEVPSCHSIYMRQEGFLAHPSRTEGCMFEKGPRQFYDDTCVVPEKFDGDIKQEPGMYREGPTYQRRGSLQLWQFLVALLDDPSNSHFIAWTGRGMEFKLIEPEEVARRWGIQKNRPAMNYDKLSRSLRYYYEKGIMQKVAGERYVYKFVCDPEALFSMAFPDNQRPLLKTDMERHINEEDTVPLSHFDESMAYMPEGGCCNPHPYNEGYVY
CRX, sequence (O43186 whole entry): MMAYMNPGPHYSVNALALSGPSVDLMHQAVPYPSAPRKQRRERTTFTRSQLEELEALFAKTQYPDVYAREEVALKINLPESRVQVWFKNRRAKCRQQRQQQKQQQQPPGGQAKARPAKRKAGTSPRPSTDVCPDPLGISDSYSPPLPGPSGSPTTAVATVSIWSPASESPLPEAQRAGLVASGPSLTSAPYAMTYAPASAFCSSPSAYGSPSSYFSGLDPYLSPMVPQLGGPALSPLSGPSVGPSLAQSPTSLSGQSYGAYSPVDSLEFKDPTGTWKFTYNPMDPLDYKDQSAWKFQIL

For the sequence AAATTT, the binding signal in assay [1] is 1.34 fold enrichment (6-mer frequency, TF over GST control); in assay [2], 1.36 fold enrichment (6-mer frequency, TF over GST control); in [3] it was 1.47 fold enrichment (6-mer frequency, TF over GST control); in [4] it was 1.1 fold enrichment (6-mer frequency, TF over GST control); in [5], 1.19 fold enrichment (6-mer frequency, TF over GST control); in assay [6] it was 1.22 fold enrichment (6-mer frequency, TF over GST control). Moreover, the binding signal was 1.29 fold enrichment (6-mer frequency, TF over GST control) in assay [7]; 1.43 fold enrichment (6-mer frequency, TF over GST control) in assay [8]; 1.24 fold enrichment (6-mer frequency, TF over GST control) in assay [9]; 1.35 fold enrichment (6-mer frequency, TF over GST control) in assay [10]; 1.43 fold enrichment (6-mer frequency, TF over GST control) in assay [11]; 1.4 fold enrichment (6-mer frequency, TF over GST control) in assay [12]. Further, the binding signal in assay [13] is 1.35 fold enrichment (6-mer frequency, TF over GST control); in assay [14] it was 1.15 fold enrichment (6-mer frequency, TF over GST control); in assay [15], 1.36 fold enrichment (6-mer frequency, TF over GST control); in assay [16], 1.43 fold enrichment (6-mer frequency, TF over GST control); in assay [17], 1.27 fold enrichment (6-mer frequency, TF over GST control); in assay [18] it was 1.37 fold enrichment (6-mer frequency, TF over GST control).
